Data from PubChem BioAssay (EPA / NIEHS).
Results filed as inconclusive are left out. Active and inactive are the calls of the source. The calls were made as follows, unless noted: active = hit-call score of the fitted dose curve at least 0.9, where 1 is the maximum; inconclusive = response in the unintended direction; inactive = score below 0.9.

Key:
[1] = TOX21_p53_BLA_p2_viability: Viability Assessment in the Tox21 HCT-116 p53 Agonism Beta-lactamase Assay, Phase 2 (AID 2283591);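 also: compound exposure lasted 16 h at 37 °C; actives lower the ATP signal meaning cytotoxicity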
In short: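 HCT-116 p53-bla cells (4000/well) rested 5 h at 37C, then received compounds in DMSO (217-fold dilution) for 16 h at 37C, 5% CO2. After the CCF4 read, CellTiter-Glo was added; ATP luminescence was read after 30 min at room temperature.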

[2] = target: Cellular tumor antigen p53 (Homo sapiens) (UniProt P04637); assay: TOX21_p53_BLA_p2_ratio: Tox21 HCT-116 p53 Agonism Beta-lactamase Assay, Ratio, Phase 2 (AID 2283592)
Sequence of Cellular tumor antigen p53 (Homo sapiens) (P04637 whole entry, looked up): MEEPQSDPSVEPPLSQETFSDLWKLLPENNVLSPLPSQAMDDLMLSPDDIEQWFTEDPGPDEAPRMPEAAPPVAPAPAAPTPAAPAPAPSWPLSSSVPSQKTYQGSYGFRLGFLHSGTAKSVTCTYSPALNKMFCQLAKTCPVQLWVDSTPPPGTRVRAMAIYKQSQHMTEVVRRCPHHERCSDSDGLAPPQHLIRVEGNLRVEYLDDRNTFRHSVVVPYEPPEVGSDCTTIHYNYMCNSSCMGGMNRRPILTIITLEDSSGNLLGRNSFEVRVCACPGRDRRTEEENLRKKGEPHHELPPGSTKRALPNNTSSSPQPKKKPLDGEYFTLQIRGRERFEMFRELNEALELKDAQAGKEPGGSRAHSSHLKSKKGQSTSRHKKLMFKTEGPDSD
In short: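 Cleaved-to-uncleaved substrate ratio (460 vs 530 nm) measured in HCT116 cells with an inducible beta-lactamase reporter linked to p53 activity. Compounds incubated 16 h at 37C before 2 h room-temperature CCF4-AM loading.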

[3] = TOX21_p53_BLA_p3_viability: Viability Assessment in the Tox21 HCT-116 p53 Agonism Beta-lactamase Assay, Phase 3 (AID 2283593);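 also: cells exposed to compound for 16 h before reading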
In short: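 HCT-116 cells (4000/well) rested 5 h at 37C, then got DMSO compounds by pin tool (217-fold dilution) for 16 h at 37C, 5% CO2. After the bla read, CellTiter-Glo was added and luminescence read at 30 min, room temperature.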

[4] = TOX21_p53_BLA_p5_viability: Viability Assessment in the Tox21 HCT-116 p53 Agonism Beta-lactamase Assay, Phase 5 (AID 2283600)
In short: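 Viability is taken from cellular ATP content, measured by luciferase luminescence in the same wells after the beta-lactamase ratio read. Cells are seeded at 4000 per well and exposed to DMSO-dissolved compounds, diluted 217-fold, for 16 h.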

[5] = target: Cellular tumor antigen p53 (Homo sapiens) (UniProt P04637); assay: TOX21_p53_BLA_p5_ratio: Tox21 HCT-116 p53 Agonism Beta-lactamase Assay, Ratio, Phase 5 (AID 2283599)
In short: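 HCT-116 cells carrying a p53-inducible beta-lactamase reporter were seeded at 4000 cells/well and dosed after 5 h with compound in DMSO (217-fold dilution). After 16 h at 37C, CCF4-AM substrate was added for 2 h, and the 460/530 nm emission ratio was scored as gain-of-signal versus DMSO.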

[6] = target: Cellular tumor antigen p53 (Homo sapiens) (UniProt P04637); assay: TOX21_p53_BLA_p4_ratio: Tox21 HCT-116 p53 Agonism Beta-lactamase Assay, Ratio, Phase 4 (AID 2283601)
In short: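 HCT116 cells carrying an inducible beta-lactamase reporter were plated at 4000 cells/well, rested 5 h, then exposed to compounds in DMSO (217-fold dilution) for 16 h at 37C. CCF4-AM substrate was loaded 2 h at room temperature; 460/530 nm emission ratio scored gain-of-signal versus DMSO.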

[7] = CCTE_Harrill_HTTr_Viability_MCF7: CCTE's 6-hour Cell Viability Assessment for the High-Throughput Transcriptomics (HTTr) Platform, in MCF-7 cells cultured in DMEM + 10% fetal bovine serum, Harrill Lab (AID 2284010; active = hit-call score of the fitted dose curve at least 0.9, where 1 is the maximum; inactive = score below 0.9)
In short: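 Propidium iodide exclusion, imaged by high-content analysis, gauged viability after a six-hour exposure across eight concentrations. Cells were MCF-7 grown in DMEM with 10% fetal bovine serum; fits run in both directions against DMSO.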

[8] = CCTE_Harrill_HTTr_Apoptosis_MCF7: CCTE's 6-hour Apoptosis Assessment for the High-Throughput Transcriptomics (HTTr) Platform, in MCF-7 cells cultured in DMEM + 10% fetal bovine serum, Harrill Lab (AID 2284011; active = hit-call score of the fitted dose curve at least 0.9, where 1 is the maximum; inactive = score below 0.9)
In short: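 Cells are dosed with test chemicals at eight concentrations and imaged 6 hours later for caspase-3/7 activity using a green fluorogenic detection reagent. Activity is fitted in both directions against DMSO controls.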

[9] = CCTE_Harrill_HTTr_CellCount_MCF7: CCTE's Cell Proliferation Assessment for the High-Throughput Transcriptomics (HTTr) Platform, Harrill Lab (AID 2284012);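 also: cells exposed to compound for six hours; intended direction is loss of nuclei count meaning fewer cells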
In short: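 Cell count from high-content imaging of Hoechst-labeled nuclei serves as viability/growth readout. Chemicals were applied to MCF-7 cells in eight concentrations for six hours, with fitting in both directions relative to DMSO.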

Measured: outcome

NC(=O)c1ccccc1N
inactive: [1] | [2] | [3] | [4]

CCCOCCOCCO
inactive: [1] | [2] | [3] | [5] | [6]

CC1(C)C(O)C(C)(C)C1O (stereo unspecified)
not listed: [7] | [8] | [9]
inactive: all other assays above

C=C(C)C1CCC(C)(O)CC1 (stereo unspecified)
inactive: all assays above

CC(C)N1CCN(c2ccc(OC[C@H]3CO[C@](Cn4cncn4)(c4ccc(Cl)cc4Cl)O3)cc2)CC1
not listed: [7] | [8] | [9]
inactive: all other assays above

CN1C(=O)CC(C)(c2ccccc2)C1=O (stereo unspecified)
inactive: [1] | [2] | [3] | [5] | [6]

Nc1ccc2ccccc2c1S(=O)(=O)O
not listed: [7] | [8] | [9]
inactive: all other assays above

CCCCCCCCCCCCCCCCCCOP(=O)([O-])OC1CC[N+](C)(C)CC1
inactive: [1] | [2] | [3] | [5] | [6]

CC(C)(C)OC=O
not listed: [7] | [8] | [9]
inactive: all other assays above

CNCCS(=O)(=O)O
not listed: [7] | [8] | [9]
inactive: all other assays above

COc1cc(-c2ccc(=O)[nH]n2)ccc1OC(F)F
inactive: [1] | [2] | [3] | [4] | [6]

C=CCCC=C
inactive: [1] | [2] | [3] | [4] | [6]

CN(C(=O)CO)c1c(I)c(C(=O)NCC(O)CO)c(I)c(C(=O)NCC(O)CO)c1I (stereo unspecified)
inactive: [1] | [2] | [3] | [4] | [6]

C/C(=N\O)c1ccc(OCC(=O)N2CCCCC2)cc1
inactive: [1] | [2] | [3] | [4]

CCOC(=O)c1ncn2c1CN(C)C(=O)c1cc(F)ccc1-2
inactive: [1] | [2] | [3] | [4]

O=C(OC(=O)c1ccccc1)c1ccccc1
inactive: [1] | [2] | [3] | [4] | [6]

CC(C)CCC[C@@H](C)[C@H]1CC[C@H]2[C@@H]3CC=C4C[C@@H](O)CC[C@]4(C)[C@H]3CC[C@]12C
inactive: [1] | [2] | [3] | [5] | [6]
